Experimental data published in PubChem BioAssay (Tox21).
Results filed as inconclusive are left out. Active and inactive are the calls of the source. Unless noted, the call rests on the fitted dose curve; in most records, active means well fitted curve in the direction sought with a large enough effect in the repeat runs; inconclusive means weak or mixed curves; inactive means no such curve, though single readings can be large; an effect the other way counts as inactive or inconclusive.

Key:
[1] = qHTS assay for small molecules that induce genotoxicity in human embryonic kidney cells expressing luciferase-tagged ATAD5 (AID 651632); further: nearly all actives have a fitted effect of over 15% in size
In short: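 Luminescence read-out: after 16 hr compound exposure at 37C, ATAD5-luciferase HEK293T cells received Amplite, 30 min RT, then CCD imaging. A rise in signal marks genotoxic stress.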

[2] = qHTS assay for small molecule agonists of the p53 signaling pathway - cell viability (AID 651633; calls by dose curve;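 further: p53RE-bla HCT reporter cells with a stable beta-lactamase p53 reporter; series mostly up to about 83 µM; nearly all actives have a fitted effect of over 30% in size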)
In short: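 p53RE-bla cells, seeded at 4,000 per well and rested 5 h at 37 C/5% CO2, received compounds in DMSO for 16 h at 37 C. CellTiter-Glo was then added, and luminescence was read after 30 min at room temperature to gauge cytotoxicity.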

[3] = qHTS assay for small molecules that induce genotoxicity in human embryonic kidney cells expressing luciferase-tagged ATAD5 - cell viability (AID 651634; calls by dose curve; further: nearly all actives have a fitted effect of over 25% in size)
In short: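 HEK293T ATAD5-luc cells, 2,000/well; compound 15.5 hr, 37C/5% CO2; CellTiter-Fluor 30 min, 37C; fluorescence read.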

[4] = qHTS assay for small molecule disruptors of the mitochondrial membrane potential - cell viability (AID 720634; calls by dose curve;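 further: human HepG2 liver cancer cells; series mostly up to about 83 µM; nearly all actives have a fitted effect of over 20% in size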)
In short: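 Luminescence from CellTiter-Glo (ATP content) gave viability in HepG2 cells, read in the same wells as the MMP dye assay after 1 hr compound exposure at 37 C.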

[5] = qHTS assay to test for compound auto fluorescence at 590 nm (red) in HepG2 cells (AID 720674)
In short: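 Compound auto-fluorescence is scored relative to Rose Bengal sodium, measured at 540/590 nm in live HepG2 cultures after 1 hr compound contact (37 C, 5% CO2).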

[6] = qHTS assay to test for compound auto fluorescence at 535 nm (green) in HepG2 cells (AID 720675)
[7] = qHTS assay to test for compound auto fluorescence at 460 nm (blue) in HEK293 cells (AID 720678)
In short: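 Cells were seeded and left to adhere for 4-5 hr at 37C. Compounds were then pin-transferred. After an overnight incubation at 37C under 5% CO2, intrinsic fluorescence at 405/460 nm was measured and referenced to triamterene.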

[8] = qHTS assay to test for compound auto fluorescence at 590 nm (red) in HEK293 cells (AID 720679)
In short: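 Each well held 2,000 HEK293 cells in medium containing 10% dialyzed FBS. Following 4-5 hr attachment at 37C, 23 nL test compound or DMSO was added; plates sat overnight, and red fluorescence (540/590nm) was recorded.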

[9] = qHTS assay for small molecule disruptors of the mitochondrial membrane potential (AID 720635)
In short: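 HepG2 cells (2,000/well) attached overnight at 37C, then took compound for 1 hr at 37C, 5% CO2. Mito-MPS dye was added for 30 min; fluorescence was read at 490/535 nm (monomers) and 540/590 nm (aggregates).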
On the % scale 0 is the no-effect control and ±100 the full control effect.

O=S(=O)(O)c1cc(O)c2ccc(Nc3ccccc3)cc2c1
inactive: Potency [1] | outcome [2] | Potency [3] | outcome [4] | outcome [5] | outcome [6] | outcome [7] | outcome [8]

CCOC(=O)CC(=O)c1ccccc1
inactive: Potency [1] | outcome [2] | Potency [3] | outcome [4] | outcome [5] | outcome [6] | outcome [7] | outcome [8]

CNC(=O)[C@H]1O[C@@H](n2cnc3c(NCc4cc(Cl)ccc4OCc4cc(C)no4)ncnc32)[C@H](O)[C@@H]1N
inactive: Potency [1] | outcome [2] | Potency [3] | outcome [4] | outcome [5] | outcome [6] | outcome [7] | outcome [8]

CCN(C)C(=O)Oc1cccc([C@H](C)N(C)C)c1
inactive: Potency [1] | outcome [2] | Potency [3] | outcome [4] | outcome [5] | outcome [6] | outcome [7] | outcome [8]

O=C1c2cccc3c2[C@H](CCC3)CN1[C@@H]1CN2CCC1CC2
inactive: Potency [1] | outcome [2] | outcome [4] | Potency [9] | outcome [5] | outcome [6] | outcome [7] | outcome [8]

OCCC(F)(F)C(F)(F)C(F)(F)C(F)(F)C(F)(F)C(F)(F)C(F)(F)C(F)(F)F
inactive: Potency [1] | outcome [2] | Potency [3] | outcome [4] | outcome [5] | outcome [6] | outcome [7] | outcome [8]

O=S(O)(O)=S
inactive: activation [1] 2.28% [at 8.08 µM] | activity change, negative = cytotoxicity [2] 18.5% [at 8.08 µM] | activity, negative = cytotoxicity [3] -2.41% [at 8.08 µM] | activity change, negative = cytotoxicity [4] 11.6% [at 8.08 µM] | fluorescence, relative to Rose Bengal [5] -0.423% [at 3.72 µM] | fluorescence, % of fluorescein control [6] 0.0128% [at 3.72 µM] | fluorescence, % of triamterene [7] -0.0172% [at 3.72 µM] | fluorescence, % of fluorescent control [8] 0.178% [at 3.72 µM]

CCCCCCCCCC(C)=O
inactive: Potency [1] | outcome [2] | Potency [3] | outcome [4] | outcome [5] | outcome [6] | outcome [7] | outcome [8]

O=C1c2ccccc2C(=O)N1CCl
inactive: Potency [1] | outcome [2] | Potency [3] | outcome [4] | outcome [5] | outcome [6] | outcome [7] | outcome [8]

O=C(/N=N/C(=O)OCc1ccccc1)OCc1ccccc1
inactive: Potency [1] | outcome [2] | Potency [3] | outcome [5] | outcome [6] | outcome [7] | outcome [8]

CN(C)c1ccc(C=O)cc1
inactive: Potency [1] | outcome [2] | Potency [3] | outcome [4] | outcome [5] | outcome [6] | outcome [7] | outcome [8]

CC(S)C(=O)NCC(=O)O (stereo not drawn)
inactive: Potency [1] | outcome [2] | Potency [3] | outcome [5] | outcome [6] | outcome [7] | outcome [8]

O=C(CCN1CCN(CCO)CC1)N1c2ccccc2Sc2ccc(C(F)(F)F)cc21
inactive: Potency [1] | outcome [2] | Potency [3] | outcome [4] | outcome [5] | outcome [6] | outcome [7] | outcome [8]

O=C1c2ccccc2C(=O)c2cc(S(=O)(=O)O)ccc21
inactive: Potency [1] | outcome [2] | Potency [3] | outcome [4] | outcome [5] | outcome [6] | outcome [7] | outcome [8]

OC[C@H](Cc1cccc(O)c1)[C@H](CO)Cc1cccc(O)c1
inactive: Potency [1] | outcome [2] | Potency [3] | outcome [4] | outcome [5] | outcome [6] | outcome [7] | outcome [8]

CC(C)C(=O)OCCc1ccccc1
inactive: Potency [1] | outcome [2] | Potency [3] | outcome [4] | outcome [5] | outcome [6] | outcome [7] | outcome [8]

COC(=O)CCCCCCCC(=O)OC
inactive: Potency [1] | outcome [2] | Potency [3] | outcome [4] | outcome [5] | outcome [6] | outcome [7] | outcome [8]

NNc1nnc(NN)c2ccccc12
inactive: Potency [1] | outcome [2] | Potency [3] | outcome [4] | outcome [5] | outcome [6] | outcome [7] | outcome [8]

Cc1cccc(C)c1OCC(C)N (stereo not drawn)
inactive: Potency [1] | outcome [2] | Potency [3] | outcome [5] | outcome [6] | outcome [7] | outcome [8]

C[C@@H](Oc1ccc(CNC(=O)c2cccnc2Oc2ccc3c(c2)OCO3)c(F)c1)C(=O)O
inactive: Potency [1] | outcome [2] | Potency [3] | outcome [4] | outcome [5] | outcome [6] | outcome [7] | outcome [8]

O=Cc1ccc(Cl)c(Cl)c1
inactive: Potency [1] | outcome [2] | Potency [3] | outcome [4] | outcome [5] | outcome [6] | outcome [7] | outcome [8]

CCC(C)(CCC(C)C)C(=O)O (stereo not drawn)
inactive: Potency [1] | outcome [2] | Potency [3] | outcome [4] | outcome [5] | outcome [6] | outcome [7] | outcome [8]
